Assay outcomes as filed in PubChem.
Sampled rows, rich in hits. Any-hit rate of the full collection: about 2.1%.
GSIS activator = GLuc luminescence reporter in INS-1E cells, primary screen for activators of glucose-dependent secretion of insulin; activation, % at 16.6 µM; INS-1E GLuc reporter insulin secretion, 2-3 h; 370,000 compounds, 0.61% hits;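 active means lowest replicate activation of at least 40%, so every replicate reaches that level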
NSD2 inh = inhibitors of human histone methyltransferase NSD2; NSD2 peptide methylation, AlphaScreen, 120 min; inhibition, % at 12.5 µM; 310,000 compounds, 0.54% hits; O96028; AID 743445; in the data active means inhibition above about 50%
Target sequence (O96028 whole entry, looked up): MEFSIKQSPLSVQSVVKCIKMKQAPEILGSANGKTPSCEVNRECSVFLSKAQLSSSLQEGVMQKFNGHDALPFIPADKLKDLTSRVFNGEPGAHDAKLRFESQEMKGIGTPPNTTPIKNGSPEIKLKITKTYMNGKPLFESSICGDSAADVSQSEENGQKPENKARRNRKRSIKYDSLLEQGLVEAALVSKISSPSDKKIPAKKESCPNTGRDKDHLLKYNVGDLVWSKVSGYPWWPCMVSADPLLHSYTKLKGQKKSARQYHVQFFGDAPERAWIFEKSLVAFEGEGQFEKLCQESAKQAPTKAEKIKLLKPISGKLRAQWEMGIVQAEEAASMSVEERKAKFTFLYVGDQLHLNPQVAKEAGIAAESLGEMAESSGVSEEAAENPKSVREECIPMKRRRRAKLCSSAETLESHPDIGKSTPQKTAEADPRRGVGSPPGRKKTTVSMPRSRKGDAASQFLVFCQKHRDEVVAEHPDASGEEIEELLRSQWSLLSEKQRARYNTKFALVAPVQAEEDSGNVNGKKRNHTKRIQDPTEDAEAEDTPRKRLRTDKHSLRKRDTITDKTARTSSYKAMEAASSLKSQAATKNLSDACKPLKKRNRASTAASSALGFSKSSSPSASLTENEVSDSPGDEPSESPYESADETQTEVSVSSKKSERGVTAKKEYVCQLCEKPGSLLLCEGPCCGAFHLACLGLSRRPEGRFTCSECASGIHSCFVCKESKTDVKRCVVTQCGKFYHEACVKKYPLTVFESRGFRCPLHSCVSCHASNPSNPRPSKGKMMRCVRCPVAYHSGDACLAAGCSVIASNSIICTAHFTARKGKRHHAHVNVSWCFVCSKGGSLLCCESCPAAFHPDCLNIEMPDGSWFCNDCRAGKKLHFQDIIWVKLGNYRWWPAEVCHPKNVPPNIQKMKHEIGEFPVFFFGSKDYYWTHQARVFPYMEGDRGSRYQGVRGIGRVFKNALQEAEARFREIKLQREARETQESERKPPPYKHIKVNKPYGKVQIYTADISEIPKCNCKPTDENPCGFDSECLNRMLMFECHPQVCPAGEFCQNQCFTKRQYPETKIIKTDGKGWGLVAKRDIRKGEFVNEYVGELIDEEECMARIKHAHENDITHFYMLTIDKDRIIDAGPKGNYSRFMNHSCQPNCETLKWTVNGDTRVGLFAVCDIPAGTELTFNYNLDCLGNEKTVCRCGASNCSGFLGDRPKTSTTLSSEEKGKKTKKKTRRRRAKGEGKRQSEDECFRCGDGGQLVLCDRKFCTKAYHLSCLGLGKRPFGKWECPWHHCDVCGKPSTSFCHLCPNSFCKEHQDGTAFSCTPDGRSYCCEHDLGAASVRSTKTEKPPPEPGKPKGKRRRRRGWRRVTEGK
HIV Env fusion = blocks HIV Env-driven cell-cell fusion. HeLa-JRFL Env/CEM21 cell fusion, luciferase. inhibition, % at 12.3 µM. 360,000 compounds, 1.1% hits. AID 651610;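 active means mean replicate inhibition score of at least 50 and every replicate individually at or above 50; inconclusive means only one of the two criteria met; inactive means mean below 50 and not all replicates reaching 50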
PGC1a acetyl inh = PGC1a acetylation modulation, inhibitor mode; U2OS PGC1a acetylation, AlphaScreen anti-acetyl-lysine; with virally co-expressed GCN5 acetyltransferase; inhibition, % at 15.6 µM; 350,000 compounds, 0.17% hits; AID 651687;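 active means every replicate shows inhibition of at least 40%; inconclusive means mean inhibition at least 40% but some replicate below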
AF4-AF9 inh = inhibitors of human MLL-AF4/AF9 interaction | AlphaScreen, biotin-AF4 peptide binding to FLAG-AF9 | inhibition, % at 10 µM | 350,000 compounds, 0.47% hits;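 active means every replicate reaching a set inhibition limit, whatever the replicate mean, cut at about 25% in these data; inconclusive means mean inhibition reaches that limit but some replicates miss it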
Of the large screens only hits and unclear results are named; the others gave an inactive call; [ ] = remark or other dose.

CCOC(=O)c1oc2cc(O)cc(C)c2c1C	GSIS activator 40 (no result: HIV Env fusion)
CCN(CC)S(=O)(=O)c1ccc(OC)c(NC(=O)c2cc([N+](=O)[O-])ccc2N2CCOCC2)c1	HIV Env fusion 66.5 (no result: GSIS activator)
CC[C@@]1(C(=O)OC)N[C@H](CN(C)C(C)=O)[C@@H]2C(=O)N(Cc3ccccc3)C(=O)[C@@H]21	none (no result: NSD2 inh, PGC1a acetyl inh)
CC(NC(=O)COC(=O)c1cc([N+](=O)[O-])ccc1N1CCOCC1)c1ccc(F)cc1 (centres undefined)	none (no result: PGC1a acetyl inh)
COc1ccc(Oc2nc(-c3ccccc3)ncc2C(=O)O)cc1	none
Nc1cc2nsnc2cc1Br	PGC1a acetyl inh 60 (no result: GSIS activator, NSD2 inh, HIV Env fusion, AF4-AF9 inh)
COc1ccc(-c2cc3nc4ccccc4n3c(N)c2C#N)cc1	GSIS activator 86 (no result: NSD2 inh)
C=CC[C@]12CCc3ccccc3C1N(c1ccc(C(=O)OCC)cc1)C2=O (some centres undefined)	HIV Env fusion 61.5 (no result: NSD2 inh, PGC1a acetyl inh)
COc1cc(C(=O)c2ccccc2)c([N+](=O)[O-])cc1OC	none
C[C@H](CO)N1C[C@H](C)[C@H](CN(C)Cc2ccc3c(c2)OCO3)OCCCC[C@H](C)Oc2ccc(NC(=O)Nc3ccc(C(F)(F)F)cc3)cc2C1=O	HIV Env fusion 61[16.7 µM] (no result: NSD2 inh)
c1cc(-c2ccc(C3[C@H]4CNC[C@@H]3N4CC3CCCCC3)cc2)ccn1 (some centres undefined)	AF4-AF9 inh 29 (no result: NSD2 inh, HIV Env fusion)
CCOc1cc(/C=C/c2cccc[n+]2C)ccc1OCC(=O)Nc1ccc(C)cc1	none (no result: PGC1a acetyl inh)
CC1CCN(c2c(NCC3CCC(C(=O)NCc4ccc(F)cc4)CC3)c(=O)c2=O)CC1 (centres undefined)	none
CN(CCO)c1cc(Sc2nc3ccccc3s2)c2nonc2c1[N+](=O)[O-]	GSIS activator 164 (no result: HIV Env fusion)
O=C(CSCC(=O)Nc1cccc2ccccc12)Nc1cccc2ccccc12	HIV Env fusion 71.3
CCS(=O)(=O)Nc1ccc2c(c1)C(=O)N(C)C[C@H](OC)[C@@H](C)CN(C(=O)C1CCC1)[C@H](C)CO2	HIV Env fusion 61[16.7 µM] (no result: NSD2 inh)
CCOc1ccccc1CNS(=O)(=O)c1cc(-c2cc(C)no2)ccc1OC	none
CN(C)c1cc[n+](CC(=O)c2ccc(-c3ccccc3)cc2)cc1	HIV Env fusion 64 (no result: PGC1a acetyl inh)
CC(C)(C)OC(=O)C[C@@H]1C/C=C\C[C@H](CC(=O)NCCO)C(=O)N[C@@H](c2ccccc2)COC1=O	none (no result: NSD2 inh, PGC1a acetyl inh)
Cc1c(NC(=S)N/C(=N/S(=O)(=O)c2ccc(Cl)cc2)c2ccccc2)c(=O)n(-c2ccccc2)n1C	none (no result: GSIS activator, NSD2 inh)
CN(c1ccccc1)S(=O)(=O)c1cccc(NC(=O)C2=NNC(=O)CC2)c1	HIV Env fusion 64
O=C1C=CCCN1S(=O)(=O)/C=C/c1ccccc1	PGC1a acetyl inh 59 (no result: GSIS activator, NSD2 inh)
O=C(C[C@H]1C[C@@H]2c3cc(NC(=O)C4CCC4)ccc3O[C@@H]2[C@@H](CO)O1)NCc1ccc2c(c1)OCO2	HIV Env fusion 85.8[16.7 µM] (no result: NSD2 inh)
C[C@H](CO)N1C[C@H](C)[C@H](CN(C)Cc2ccc(-c3ccccc3)cc2)Oc2ccc(NC(=O)Cc3cn(C)c4ccccc34)cc2C1=O	none (no result: NSD2 inh)
C[C@@H]1CN([C@H](C)CO)C(=O)c2cccc(NC(=O)Nc3ccc(C(F)(F)F)cc3)c2O[C@H]1CN(C)Cc1ccc(Cl)c(Cl)c1	none (no result: NSD2 inh)
Cc1ccc(C(=O)c2nc(C(=O)NCCO)nc3ccccc23)cc1	none (no result: NSD2 inh, AF4-AF9 inh)
COc1ccccc1NC(=O)Oc1ccc(C(C)=O)cc1	HIV Env fusion 59 (no result: GSIS activator, AF4-AF9 inh)
COC(=O)CSc1ncnc2scc(-c3ccccc3)c12	GSIS activator 60
Cc1cccc(COCC(Cc2ccccc2)N2CCN(C(=O)c3cccc(Cl)c3)CCC2=O)c1 (centres undefined)	HIV Env fusion 66 (no result: NSD2 inh, PGC1a acetyl inh)
Cc1noc(C)c1CSc1nc2sc(C)c(C)c2c(=O)n1-c1ccccc1	none (no result: GSIS activator, HIV Env fusion, AF4-AF9 inh)
CCc1ccc(-n2c(SCC(=O)c3ccc4c(c3)NC(=O)CO4)nc3ccccc3c2=O)cc1	none
N#C/C(=C/c1ccc(Sc2nc3ccccc3[nH]2)o1)c1ccccc1F	HIV Env fusion 73.2 (no result: PGC1a acetyl inh, AF4-AF9 inh)
CCOC(=O)c1oc2cc(C)cc(C)c2c1C	none (no result: PGC1a acetyl inh)
Fc1ccccc1Cc1noc(CN2CCN(Cc3ccc4c(c3)OCO4)CC2)n1	none (no result: PGC1a acetyl inh)
O=C(Nc1nnc(S(=O)(=O)N2CCCCCC2)s1)c1ccccc1Cl	none (no result: GSIS activator, NSD2 inh)
Cc1c(Cl)cccc1NC(=S)NC1CCN(Cc2ccccc2)CC1	AF4-AF9 inh inconclusive (no result: PGC1a acetyl inh)
C[C@H](CO)N1C[C@H](C)[C@@H](CN(C)Cc2ccc(C(F)(F)F)cc2)Oc2ccc(N(C)C)cc2CC1=O	HIV Env fusion inconclusive, AF4-AF9 inh 33 (no result: NSD2 inh)
CCC(=O)Nc1ccc2c(c1)C(=O)N(C)C[C@@H](OC)[C@H](C)CN(C(=O)CC)[C@@H](C)CO2	HIV Env fusion 59[16.7 µM] (no result: NSD2 inh)
Cc1cccc(C(C)C)c1NC(=O)COC(=O)c1cccc(S(=O)(=O)N2CCc3ccccc3C2)c1	GSIS activator 121 (no result: PGC1a acetyl inh, AF4-AF9 inh)
CC(=O)N(C)c1nc(-c2ccc(Cl)cc2)cs1	none (no result: GSIS activator, HIV Env fusion, AF4-AF9 inh)
COc1ccc(-c2cc(-c3ccccc3)c(C#N)c(=S)[nH]2)cc1	none
CCCCOP(=O)(c1ccc(N(C)C)cc1)C(O)c1ccc(OC)cc1 (centres undefined)	PGC1a acetyl inh 82.0
CCN(CC)CCNC(=O)c1[nH]c2ccc(OCc3ccccc3)cc2c1C	AF4-AF9 inh 25
CC1(C)CC(=O)C2=C(C1)NC(Nc1nc3ccccc3o1)=NC21CCCC1	none (no result: GSIS activator, AF4-AF9 inh)
Cc1noc(C)c1S(=O)(=O)N(C)C[C@H]1Oc2ccc(NC(=O)Nc3ccccc3)cc2CC(=O)N([C@H](C)CO)C[C@H]1C	HIV Env fusion 69[16.7 µM], PGC1a acetyl inh inconclusive (no result: NSD2 inh, AF4-AF9 inh)
CC(=O)[C@@H]1[C@@H](C(=O)c2ccccc2)[C@]2(C(=O)Nc3ccccc32)[C@H]2C=Cc3cc(F)ccc3N12	none (no result: PGC1a acetyl inh, AF4-AF9 inh)
COc1ccccc1CNC(=O)C[C@H]1C[C@@H]2c3cc(NC(=O)c4cccnc4)ccc3O[C@@H]2[C@@H](CO)O1	HIV Env fusion 89.7[16.7 µM] (no result: NSD2 inh)
CCCCc1ccc(NC(=O)N2CCN(c3cc(C)nc4ccccc34)CC2)c(C)c1	none (no result: GSIS activator, HIV Env fusion, AF4-AF9 inh)
Cc1ccc(Oc2cccc3c2S(=O)(=O)N([C@H](C)c2ccccc2)C[C@@H](COCc2ccccc2)O3)cc1	none (no result: NSD2 inh, PGC1a acetyl inh)
CCOc1ccc(N2CC(C(=O)Nc3ccc(S(=O)(=O)N4CCCCC4)cc3)CC2=O)cc1 (centres undefined)	HIV Env fusion 67 (no result: PGC1a acetyl inh)
Cc1cccc(NCc2ccccc2O)c1	none (no result: GSIS activator, HIV Env fusion, AF4-AF9 inh)
COc1ccc(C(=O)OCCc2cc3ccccc3c(=O)o2)cc1	none (no result: NSD2 inh, PGC1a acetyl inh)
CC(=O)CSc1nc2c(c(=O)[nH]c(=O)n2C)n1Cc1cccc(Br)c1	none (no result: GSIS activator)
O=C1OCCC1Sc1nnc(-c2ccc(Cl)cc2Cl)o1 (centres undefined)	HIV Env fusion 59
CCN1CNC(=S)N(Cc2ccccc2)C1	none
C=CCOc1ccc(C2NC(=S)NC3=C2CCc2ccccc23)cc1 (centres undefined)	none (no result: GSIS activator)
COc1ccc(C#Cc2ccc([C@@H]3[C@@H](CO)N4CCCCN(Cc5ccccc5F)C[C@H]34)cc2)cc1	AF4-AF9 inh 29 (no result: NSD2 inh, HIV Env fusion)
O=C(c1nnc(Cc2ccc(Cl)cc2)o1)N1CCOCC1	none (no result: NSD2 inh)
